# Measurements: PubChem BioAssay
# Unmarked numbers belong to inactive results. The source made the active and inactive calls. Cut-off read from the data, not from the text of the source, unless noted: active = inhibition above about 30%; inactive = the rest.
# Target: Nuclear receptor coactivator 3 (Homo sapiens) (UniProt Q9Y6Q9)
# Experiment: SRC3 coactivator transcriptional activity inhibitors, confirmation, cell-based, luminescence, quadruplicate (AID 588792;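 active = mean inhibition over 43.08%, the solvent-only control mean plus 3 SD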;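 note: 0% = DMSO treated cells and 100% = gossypol at 36 µM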)
# Conditions: HEK293 GAL4-SRC3 luciferase reporter, at 3.6 µM, active compounds read high
# Nuclear receptor coactivator 3 (Homo sapiens), sequence (Q9Y6Q9 whole entry, looked up): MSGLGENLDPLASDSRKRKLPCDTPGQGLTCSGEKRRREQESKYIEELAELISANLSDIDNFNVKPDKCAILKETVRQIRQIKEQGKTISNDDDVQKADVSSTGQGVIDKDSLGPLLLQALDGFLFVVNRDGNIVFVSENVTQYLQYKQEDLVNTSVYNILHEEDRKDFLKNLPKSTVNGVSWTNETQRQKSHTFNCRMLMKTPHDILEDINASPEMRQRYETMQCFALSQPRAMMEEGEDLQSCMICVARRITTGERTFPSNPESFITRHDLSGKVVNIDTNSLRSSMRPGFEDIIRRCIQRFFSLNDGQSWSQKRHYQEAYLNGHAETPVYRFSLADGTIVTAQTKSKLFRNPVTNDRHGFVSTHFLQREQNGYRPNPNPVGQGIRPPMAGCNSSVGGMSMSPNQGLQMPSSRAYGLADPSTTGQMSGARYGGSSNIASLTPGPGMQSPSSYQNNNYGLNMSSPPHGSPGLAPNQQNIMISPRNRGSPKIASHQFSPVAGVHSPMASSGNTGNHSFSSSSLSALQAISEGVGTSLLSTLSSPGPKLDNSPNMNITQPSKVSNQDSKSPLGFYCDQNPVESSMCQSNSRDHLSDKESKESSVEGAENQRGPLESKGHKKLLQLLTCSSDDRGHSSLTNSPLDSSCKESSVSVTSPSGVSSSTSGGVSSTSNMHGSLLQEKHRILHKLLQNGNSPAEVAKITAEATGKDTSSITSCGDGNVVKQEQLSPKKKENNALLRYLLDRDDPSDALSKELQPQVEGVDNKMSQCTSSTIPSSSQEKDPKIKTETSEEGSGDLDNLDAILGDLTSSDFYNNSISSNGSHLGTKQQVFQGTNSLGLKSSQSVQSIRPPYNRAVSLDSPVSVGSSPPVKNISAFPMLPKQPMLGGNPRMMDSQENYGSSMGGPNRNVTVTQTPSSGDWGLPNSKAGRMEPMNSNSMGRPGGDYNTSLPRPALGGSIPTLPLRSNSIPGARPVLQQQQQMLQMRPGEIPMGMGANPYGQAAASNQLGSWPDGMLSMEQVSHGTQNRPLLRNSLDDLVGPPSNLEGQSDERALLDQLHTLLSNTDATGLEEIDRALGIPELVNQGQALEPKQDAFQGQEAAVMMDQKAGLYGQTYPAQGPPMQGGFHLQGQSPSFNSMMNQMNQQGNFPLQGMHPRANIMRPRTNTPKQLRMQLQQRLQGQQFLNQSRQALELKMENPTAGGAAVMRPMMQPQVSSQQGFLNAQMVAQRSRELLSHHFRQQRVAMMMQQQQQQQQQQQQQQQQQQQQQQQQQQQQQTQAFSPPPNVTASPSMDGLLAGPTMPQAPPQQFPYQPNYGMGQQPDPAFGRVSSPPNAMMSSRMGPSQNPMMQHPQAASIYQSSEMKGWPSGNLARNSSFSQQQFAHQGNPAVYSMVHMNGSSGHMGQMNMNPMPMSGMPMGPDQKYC
row,Structure (SMILES),inhibition [%]
1,O=C(NNc1ccccc1)c1ccc(Cl)c(Cl)c1,19.8
2,CCOC(=O)c1cnc(SC2CC(=O)N(c3cccc(OC)c3)C2=O)nc1N (stereo not given),9.15
3,C[C@H](NC(=O)Nc1ccccc1F)C(=O)O,5.66
4,CCCCc1nc2ccccc2c(N)c1CCC (tested in a mixture with another compound),8.62
5,COc1ccc(OC)c(Nc2nc(N)nc(CCl)n2)c1,15.4
6,Cc1nc(NCc2ccccn2)c2ccccc2n1,-6.68
7,COc1ccc(S(=O)(=O)N2CCCCCC2)cc1C(=O)N(C)CC(=O)Nc1cc(C)ccc1C,8.3
8,O=C(NCc1cccs1)C1CCCN(C(=O)Nc2ccc(F)cc2)C1 (stereo not given),-1.07
9,Cc1ccc(C(=O)C[n+]2cc(-c3ccccc3)n3c2CCCCC3)cc1,6.68
10,Cc1cc(C)nc(/N=C(\N)Nc2ccc(OCCC(C)C)cc2)n1,-1.86
11,CCN(CC)c1ccc(Nc2nc(N3CCOCC3)c3ccccc3n2)cc1,4.45
12,CCc1ccc(N2CC(C(=O)N/N=C/c3cc([N+](=O)[O-])ccc3O)CC2=O)cc1 (stereo not given),-9
13,COc1cccc2[nH]c(=O)c(-c3ccccc3)cc12,-103
14,Cc1nnsc1-c1onc(C)c1C(=O)Nc1cc(Cl)cc(Cl)c1,15.8
15,CCOc1cc(C(=O)N2CCC(CC3CC(c4ccc(Cl)cc4)=NO3)(C(=O)NCC3CCCCC3)CC2)cc(OCC)c1OCC (stereo not given),6.12
16,CCCCC(O)(CCCC)C(=O)NN(C(=O)OCC)c1ccccc1,11.9
17,Cc1cccc(NNC(=O)C(=O)NNc2cccc(C)c2)c1,18.6
18,O=C(Nc1nc(-c2ccccn2)cs1)c1ccc(F)c(S(=O)(=O)N2CCOCC2)c1,28
19,Cc1ccc(C)c(S(=O)(=O)N2CCCCC2CCNC(=O)C(=O)NCc2ccncc2)c1 (stereo not given),0.55
20,Cc1ccc(OCC(O)CN2CCN(CC(O)COC(C)C)CC2)c(C(C)(C)C)c1 (stereo not given),8.73
21,O=C(CN1C(=O)C(=O)N(C2CCCC2)C1=O)Nc1ccccc1OC(F)F,10.1
22,FC(F)(F)c1cccc(NC(=S)N(CCCN2CCCC2)Cc2cccn2Cc2ccc(Cl)cc2)c1,-14.5
23,Cc1cc(C(C)(C)C)cc(C)c1Cn1c2[n+](c3ccc(C(F)(F)F)cc31)CCCCC2,11
24,CCOc1ccc(N2C(=O)C(CC(=O)Nc3ccccc3)N(Cc3ccccn3)C2=S)cc1 (stereo not given),9.7
25,Cc1nc(Nc2ccc3c(c2)OCCO3)c2nnn(Cc3ccccc3Cl)c2n1,22.1

# System: transactivating tegument protein VP16 (Human herpesvirus 1), Gal4-VP16 luciferase reporter
# Experiment: VP16 transactivation inhibitors, counter-screen for SRC3 inhibitor project, cell-based, luminescence, high throughput (AID 588794)
# Conditions: mammalian cells, VP16-driven luciferase reporter luminescence; at 3.6 µM; active compounds read high
row,Structure (SMILES),inhibition
1,NC(=S)Nc1cc(Cl)cc(Cl)c1,20.4%
2,Cc1cccc(C)c1OCC(=O)N(Cc1cccs1)C1CCS(=O)(=O)C1 (stereo not given),1.1%
3,CC(Oc1ccc(Cl)cc1)C(=O)NCCN1C(=O)S/C(=C\c2cccnc2)C1=O (stereo not given),-2.64%
4,COC(=O)c1ccc(S(=O)(=O)NCc2ccc(S(N)(=O)=O)cc2)o1,-6.55%
5,CC(=O)Nc1cccc(C(=O)/C=C/c2ccc(Br)cc2)c1,11%
6,COc1ccc2c(c1)-c1c(ssc1=S)C(C)(C)N2S(=O)(=O)c1ccc(C)cc1,13.9%
7,C[C@H](NS(=O)(=O)c1ccc(Cl)cc1)C(=O)OCC(=O)NC(=O)Nc1ccc2c(c1)OCCO2,-25.8%
8,Cc1c(Cl)cccc1NC(=O)Nc1ccccc1C(N)=O,27.1%
9,Cc1ccc(CNC(=O)CCc2ccc(S(=O)(=O)NC3CCCCC3)cc2)cc1,0.04%
10,COC(=O)c1cc(S(=O)(=O)NCCc2ccc(Cl)cc2)c[nH]1,18.4%
11,CC(=O)c1c(C)[nH]c(C(=O)Nc2ccc(Cl)c(S(=O)(=O)N3CCOCC3)c2)c1C,-16.6%
12,O=C(CN1C(=O)c2ccccc2S1(=O)=O)c1ccc(F)cc1,17.6%
13,CCN1C/C(=C/c2ccc(N3CCOCC3)cc2)C(=O)/C(=C/c2ccc(N3CCOCC3)cc2)C1,22.6%
14,Cc1[nH]n(-c2ccccc2)c(=O)c1/C=N/Nc1nncc(-c2ccccc2)n1,67.5% (active)
15,CCN(CC)S(=O)(=O)c1cccc(NC(=O)C2SC(=Nc3ccc(C)cc3C)C(C(=O)NC(C)COC)=C2N)c1 (stereo not given),5.31%
16,O=C(NNc1ccccc1)c1ccc(Cl)c(Cl)c1,58.7% (active)
17,CCOC(=O)c1cnc(SC2CC(=O)N(c3cccc(OC)c3)C2=O)nc1N (stereo not given),6.73%
18,C[C@H](NC(=O)Nc1ccccc1F)C(=O)O,3.39%
19,CCCCc1nc2ccccc2c(N)c1CCC (tested in a mixture with another compound),9.99%
20,COc1ccc(OC)c(Nc2nc(N)nc(CCl)n2)c1,4.74%

row,Structure (SMILES),inhibition
1,Cc1nc(NCc2ccccn2)c2ccccc2n1,13.9%
2,COc1ccc(S(=O)(=O)N2CCCCCC2)cc1C(=O)N(C)CC(=O)Nc1cc(C)ccc1C,10.6%
3,O=C(NCc1cccs1)C1CCCN(C(=O)Nc2ccc(F)cc2)C1 (stereo not given),5.59%
4,Cc1ccc(C(=O)C[n+]2cc(-c3ccccc3)n3c2CCCCC3)cc1,22.9%
5,Cc1cc(C)nc(/N=C(\N)Nc2ccc(OCCC(C)C)cc2)n1,23.4%
6,CCN(CC)c1ccc(Nc2nc(N3CCOCC3)c3ccccc3n2)cc1,20.2%
7,CCc1ccc(N2CC(C(=O)N/N=C/c3cc([N+](=O)[O-])ccc3O)CC2=O)cc1 (stereo not given),9.04%
8,COc1cccc2[nH]c(=O)c(-c3ccccc3)cc12,-36.1%
9,Cc1nnsc1-c1onc(C)c1C(=O)Nc1cc(Cl)cc(Cl)c1,13.8%
10,CCOc1cc(C(=O)N2CCC(CC3CC(c4ccc(Cl)cc4)=NO3)(C(=O)NCC3CCCCC3)CC2)cc(OCC)c1OCC (stereo not given),7.56%
11,CCCCC(O)(CCCC)C(=O)NN(C(=O)OCC)c1ccccc1,14.8%
12,Cc1cccc(NNC(=O)C(=O)NNc2cccc(C)c2)c1,24.3%
13,O=C(Nc1nc(-c2ccccn2)cs1)c1ccc(F)c(S(=O)(=O)N2CCOCC2)c1,33.5% (active)
14,Cc1ccc(C)c(S(=O)(=O)N2CCCCC2CCNC(=O)C(=O)NCc2ccncc2)c1 (stereo not given),7.08%
15,Cc1ccc(OCC(O)CN2CCN(CC(O)COC(C)C)CC2)c(C(C)(C)C)c1 (stereo not given),13.2%
16,O=C(CN1C(=O)C(=O)N(C2CCCC2)C1=O)Nc1ccccc1OC(F)F,-11.8%
17,FC(F)(F)c1cccc(NC(=S)N(CCCN2CCCC2)Cc2cccn2Cc2ccc(Cl)cc2)c1,0.12%
18,Cc1cc(C(C)(C)C)cc(C)c1Cn1c2[n+](c3ccc(C(F)(F)F)cc31)CCCCC2,21.3%
19,CCOc1ccc(N2C(=O)C(CC(=O)Nc3ccccc3)N(Cc3ccccn3)C2=S)cc1 (stereo not given),12.2%
20,Cc1nc(Nc2ccc3c(c2)OCCO3)c2nnn(Cc3ccccc3Cl)c2n1,-3.54%
